Test results: PubChem BioAssay AID1159580 (chemical genetic matrix, 2015)
Where “and” joins values, the source holds several entries; their conditions need not be identical. Equal entries are not always repeated. Screen size: about 5,500 compounds; about 2,000 (36%) were called active. Another 18% or so got no clear call; they are omitted. Rule as the data show it: active = normalized growth mostly below about 0.91 (no sharp cut-off); inconclusive = no clear call, values can overlap the other calls; inactive = mostly above about 0.92. The list shows a part of the results.

Assay: chemical genetic growth profiling, strain panel (AID 1159580);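 also: tested at 20 µM; growth read once vehicle control cultures reached saturation at 30 °C; 1 = growth at the plate median or of vehicle wells; lower values mean less growth of the strain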
Conditions: S. cerevisiae deletion strains, growth OD

Measured: normalized growth

CN1CCc2cc3c(cc2C1O)OCO3 (centres undefined)
inactive: locus YAL021C, strain ccr4, stronger effect = lower value 1.03 | locus YAL026C, strain drs2, stronger effect = lower value 0.986 | locus YAL030W, strain snc1, stronger effect = lower value 0.993 | locus YBL061C, strain skt5, stronger effect = lower value 0.984 | locus YBR009C, strain hhf1, stronger effect = lower value 1.01 | locus YBR021W, strain FUR4, stronger effect = lower value 1.08 | locus YBR023C, strain chs3, stronger effect = lower value 1.01 | locus YBR171W, strain sec66, stronger effect = lower value 0.978 | locus YBR229C, strain ROT2, stronger effect = lower value 0.954 | locus YBR231C, strain swc5, stronger effect = lower value 0.954 | locus YBR279W, strain paf1, stronger effect = lower value 1 | locus YCL011C, strain gbp2, stronger effect = lower value 1.01 | locus YCL016C, strain dcc1, stronger effect = lower value 1.01 | locus YCL029C, strain bik1, stronger effect = lower value 0.982 | locus YCL061C, strain MRC1, stronger effect = lower value 1 | locus YCL069W, strain vba3, stronger effect = lower value 0.988 | locus YCR088W, strain abp1, stronger effect = lower value 0.988 | locus YDL005C, strain med2, stronger effect = lower value 0.992 | locus YDL035C, strain GPR1, stronger effect = lower value 0.993 | locus YDL040C, strain nat1, stronger effect = lower value 0.995 | locus YDL074C, strain BRE1, stronger effect = lower value 1.03 | locus YDL101C, strain DUN1, stronger effect = lower value 0.977 | locus YDL185W, strain tfp1, stronger effect = lower value 0.969 | locus YDL192W, strain arf1, stronger effect = lower value 0.998 | locus YDR001C, strain nth1, stronger effect = lower value 0.994 | locus YDR069C, strain doa4, stronger effect = lower value 0.969 | locus YDR101C, strain arx1, stronger effect = lower value 1.02 | locus YDR137W, strain rgp1, stronger effect = lower value 0.981 | locus YDR150W, strain NUM1, stronger effect = lower value 0.987 | locus YDR159W, strain sac3, stronger effect = lower value 0.946 | locus YDR162C, strain NBP2, stronger effect = lower value 0.943 | locus YDR195W, strain ref2 0.934 | locus YDR297W, strain sur2, stronger effect = lower value 1.01 | locus YDR318W, strain mcm21, stronger effect = lower value 0.978 | locus YDR334W, strain swr1, stronger effect = lower value 0.993 | locus YDR335W, strain msn5, stronger effect = lower value 1.01 | locus YDR388W, stronger effect = lower value 0.956 | locus YDR392W, strain spt3, stronger effect = lower value 0.926 | locus YDR502C, strain sam2, stronger effect = lower value 0.973 | locus YEL003W, strain gim4, stronger effect = lower value 0.966 | locus YEL037C, strain rad23, stronger effect = lower value 1 | locus YEL061C, strain CIN8 (second series), stronger effect = lower value 0.987 | locus YEL061C, strain CIN8, stronger effect = lower value 0.99 | locus YER015W, strain faa2, stronger effect = lower value 0.996 | locus YER016W, strain bim1, stronger effect = lower value 0.986 | locus YER110C, stronger effect = lower value 0.977 | locus YER111C, strain swi4, stronger effect = lower value 0.992 | locus YER155C, strain BEM2 (second series), stronger effect = lower value 0.962 | locus YER155C, strain BEM2, stronger effect = lower value 0.984 | locus YER167W, strain BCK2, stronger effect = lower value 0.986 | locus YFR010W, strain ubp6, stronger effect = lower value 0.979 | locus YGL078C, strain dbp3, stronger effect = lower value 0.995 | locus YGL086W, strain mad1, stronger effect = lower value 1.05 | locus YGL167C, strain pmr1, stronger effect = lower value 0.989 | locus YGL173C, strain kem1, stronger effect = lower value 0.994 | locus YGL227W, strain vid30, stronger effect = lower value 0.986 | locus YGL240W, strain doc1, stronger effect = lower value 0.957 | locus YGL248W, strain PDE1, stronger effect = lower value 0.974 | locus YGL253W, strain hxk2, stronger effect = lower value 0.988 | locus YGR135W, strain pre9, stronger effect = lower value 0.966 | locus YGR252W, strain gcn5, stronger effect = lower value 0.95 | locus YHR013C, strain ard1, stronger effect = lower value 0.995 | locus YHR027C, strain rpn1, stronger effect = lower value 0.991 | locus YHR030C, strain SLT2, stronger effect = lower value 0.992 and 1.09 | locus YHR079C, strain IRE1 (second series), stronger effect = lower value 0.978 | locus YHR079C, strain IRE1, stronger effect = lower value 1.1 | locus YHR094C, strain hxt1, stronger effect = lower value 0.968 | locus YHR129C, strain ARP1, stronger effect = lower value 0.99 | locus YHR142W, strain chs7, stronger effect = lower value 1.01 | locus YHR200W, strain rpn10, stronger effect = lower value 0.964 | locus YIL066C, strain RNR3, stronger effect = lower value 0.989 | locus YIL073C, strain SPO22, stronger effect = lower value 0.988 | locus YIL125W, strain kgd1, stronger effect = lower value 0.988 | locus YIR030C, strain dcg1, stronger effect = lower value 0.977 | locus YJL092W, strain hpr5, stronger effect = lower value 1 | locus YJL095W, strain BCK1 (second series), stronger effect = lower value 1.01 | locus YJL095W, strain BCK1, stronger effect = lower value 0.953 and 1.06 | locus YJL115W, strain asf1, stronger effect = lower value 0.994 | locus YJL129C, strain trk1, stronger effect = lower value 0.979 | locus YJL134W, strain LCB3, stronger effect = lower value 0.989 | locus YJL154C, strain vps35, stronger effect = lower value 0.989 | locus YJL164C, strain tpk1, stronger effect = lower value 1 | locus YJL166W, strain qcr8, stronger effect = lower value 0.98 | locus YJL168C, strain set2, stronger effect = lower value 0.989 | locus YJL187C, strain SWE1 (second series), stronger effect = lower value 0.974 | locus YJL187C, strain SWE1, stronger effect = lower value 0.995 | locus YJR043C, strain POL32, stronger effect = lower value 0.975 | locus YJR066W, strain TOR1, stronger effect = lower value 0.999 | locus YJR075W, strain HOC1, stronger effect = lower value 0.976 | locus YKL009W, strain mrt4, stronger effect = lower value 0.964 | locus YKL068W, stronger effect = lower value 0.989 | locus YKL085W, strain MDH1 (second series), stronger effect = lower value 0.974 | locus YKL085W, strain MDH1, stronger effect = lower value 0.974 | locus YKL160W, strain elf1, stronger effect = lower value 0.996 | locus YKR001C, strain vps1, stronger effect = lower value 0.998 | locus YKR026C, strain gcn3, stronger effect = lower value 0.978 | locus YKR091W, strain srl3, stronger effect = lower value 0.992 | locus YLL001W, strain dnm1, stronger effect = lower value 0.983 | locus YLL026W, stronger effect = lower value 0.998 | locus YLL041C, strain sdh2, stronger effect = lower value 0.999 | locus YLR027C, strain aat2, stronger effect = lower value 0.995 | locus YLR039C, strain RIC1, stronger effect = lower value 0.928 | locus YLR058C, strain SHM2, stronger effect = lower value 0.969 | locus YLR102C, strain apc9, stronger effect = lower value 0.98 | locus YLR113W, strain HOG1, stronger effect = lower value 1.07 | locus YLR221C, strain rsa3, stronger effect = lower value 1 | locus YLR258W, strain gsy2, stronger effect = lower value 1.01 | locus YLR262C, strain YPT6 (second series), stronger effect = lower value 1.01 | locus YLR262C, strain YPT6, stronger effect = lower value 0.911 | locus YLR268W, strain sec22, stronger effect = lower value 1 | locus YLR320W, strain mms22, stronger effect = lower value 0.985 | locus YLR330W, strain CHS5, stronger effect = lower value 0.991 | locus YLR342W, strain FKS1 (second series), stronger effect = lower value 1.04 | locus YLR342W, strain FKS1, stronger effect = lower value 0.999 | locus YLR357W, strain rsc2, stronger effect = lower value 0.977 | locus YLR370C, strain arc18, stronger effect = lower value 1 | locus YLR371W, strain rom2, stronger effect = lower value 0.985 | locus YLR384C, strain iki3, stronger effect = lower value 0.981 | locus YLR418C, strain cdc73, stronger effect = lower value 0.95 | locus YML016C, strain PPZ1, stronger effect = lower value 0.992 | locus YML032C, strain rad52, stronger effect = lower value 0.974 | locus YML120C, strain ndi1, stronger effect = lower value 0.995 | locus YML124C, strain tub3, stronger effect = lower value 0.983 | locus YMR058W, strain fet3, stronger effect = lower value 1.01 | locus YMR078C, strain ctf18, stronger effect = lower value 0.984 | locus YMR125W, strain sto1, stronger effect = lower value 0.987 | locus YMR129W, stronger effect = lower value 0.987 | locus YMR205C, strain PFK2, stronger effect = lower value 0.996 | locus YMR223W, strain ubp8, stronger effect = lower value 0.956 | locus YMR231W, strain pep5, stronger effect = lower value 0.979 | locus YMR263W, strain SAP30, stronger effect = lower value 0.981 | locus YMR307W, strain GAS1, stronger effect = lower value 0.951 | locus YNL067W, strain RPL9B, stronger effect = lower value 0.97 | locus YNL071W, strain lat1, stronger effect = lower value 1 | locus YNL153C, strain GIM3, stronger effect = lower value 0.968 | locus YNL183C, strain NPR1, stronger effect = lower value 0.999 | locus YNL209W, strain ssb2, stronger effect = lower value 1 | locus YNL233W, strain BNI4, stronger effect = lower value 0.998 | locus YNL248C, strain rpa49, stronger effect = lower value 1 | locus YNL250W, strain rad50, stronger effect = lower value 0.988 | locus YNL271C, strain bni1, stronger effect = lower value 0.982 | locus YNL298W, strain CLA4, stronger effect = lower value 0.956 | locus YNL307C, strain MCK1, stronger effect = lower value 0.988 | locus YNL322C, strain KRE1 (second series), stronger effect = lower value 1 | locus YNR049C, strain mso1, stronger effect = lower value 1 | locus YNR052C, strain pop2, stronger effect = lower value 0.982 | locus YOL012C, strain htz1 1.7 | locus YOL147C, strain pex11, stronger effect = lower value 0.986 | locus YOR001W, strain rrp6, stronger effect = lower value 0.961 | locus YOR061W, strain CKA2, stronger effect = lower value 0.969 | locus YOR069W, strain VPS5, stronger effect = lower value 0.994 | locus YOR070C, strain gyp1, stronger effect = lower value 0.993 | locus YOR080W, strain dia2, stronger effect = lower value 0.977 | locus YOR083W, strain WHI5, stronger effect = lower value 1.01 | locus YOR106W, strain vam3, stronger effect = lower value 1.01 | locus YOR136W, strain idh2, stronger effect = lower value 0.989 | locus YOR144C, strain elg1, stronger effect = lower value 0.977 | locus YOR184W, strain ser1, stronger effect = lower value 0.959 | locus YOR231W, strain MKK1, stronger effect = lower value 1.09 | locus YOR265W, strain rbl2, stronger effect = lower value 1.01 | locus YOR270C, strain vph1, stronger effect = lower value 0.995 | locus YOR290C, strain snf2, stronger effect = lower value 1.04 | locus YOR316C, strain cot1, stronger effect = lower value 0.979 | locus YPL051W, strain arl3, stronger effect = lower value 0.994 | locus YPL078C, strain atp4, stronger effect = lower value 1.01 | locus YPL106C, strain sse1, stronger effect = lower value 0.994 | locus YPL240C, strain hsp82, stronger effect = lower value 0.99 | locus YPL241C, strain CIN2, stronger effect = lower value 0.988 | locus YPL256C, strain CLN2, stronger effect = lower value 1.08 | locus YPR119W, strain clb2, stronger effect = lower value 0.982 | locus YPR141C, strain kar3, stronger effect = lower value 0.978 | locus YPR163C, strain tif3, stronger effect = lower value 0.987 | locus YPR167C, strain met16, stronger effect = lower value 0.99 | strain wtn01, stronger effect = lower value 1.04
